# This is a sample that favours compounds with a hit; in the whole collection about 6% have one here.
# PLK1 PBD block: qHTS for Inhibitors of PLK1-PDB (polo-like kinase 1 - polo-box domain): Primary Screen. Serine/threonine-protein kinase PLK1 (Homo sapiens), P53350. Plk1 PBD binding of FITC phosphopeptide, fluorescence polarization. Potency, µM, for inactives: max response, negative = inhibition, usual class: inhibitors. hit rate 2.8% among 360,000. AID 720504, 2013; further: series mostly up to about 57 µM; nearly all actives have a fitted effect of over 65% in size
# Tau fibril ThT: qHTS for Inhibitors of Tau Fibril Formation, Thioflavin T Binding; hit rate 2.1% among 270,000; Potency, µM (titrated, usually from 57.4 µM), for inactives: at the highest dose activity, negative = inhibition, usual class: inhibitors; recombinant tau K18 P301L, heparin-induced fibrillization, ThT fluorescence; AID 1460, 2008; further: nearly all actives have a fitted effect of over 55% in size
# Target sequence (P10636 561-689 P618L limits assumed): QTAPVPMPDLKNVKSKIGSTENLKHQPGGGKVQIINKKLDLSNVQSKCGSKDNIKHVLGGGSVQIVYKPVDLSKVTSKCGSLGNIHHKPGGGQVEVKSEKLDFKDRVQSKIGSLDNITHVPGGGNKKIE
#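 In this qHTS, human K18 P301L tau is incubated with compound and heparin for 6 hr at 37 C, and Thioflavin T fluorescence then reports fibril load.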
# Tau fibril FP: qHTS for Inhibitors of Tau Fibril Formation, Fluorescence Polarization; Microtubule-associated protein tau (Homo sapiens), P10636; K18 P301L tau heparin fibrillization, Alexa594 FP, 6 h; Potency, µM (titrated, usually from 57.7 µM), for the others: at the highest dose activity, negative = inhibition, most hits filed as inhibitors; hit rate 0.39% among 280,000; AID 1468, 2008; further: nearly all actives have a fitted effect of over 55% in size
#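 Read-out: fluorescence polarization of Alexa 594-labeled tau (0.24 uM), 555 nm excitation, 632 nm emission. Mixtures held 15 uM unlabeled K18 P301L, compound and 20 uM heparin, pH 7 acetate buffer, incubated 6 hr at 37 C.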
# VDR inh: Inhibitors of the vitamin D receptor (VDR): qHTS | Potency, µM, for inactives: max response, negative = inhibition, usual class: inhibitors | VDR-SRC2-3 peptide fluorescence polarization, 2 h | AID 504847, 2011 | hit rate 0.93% among 400,000 | Vitamin D3 receptor (Homo sapiens), P11473
# Target sequence (P11473 whole entry, looked up): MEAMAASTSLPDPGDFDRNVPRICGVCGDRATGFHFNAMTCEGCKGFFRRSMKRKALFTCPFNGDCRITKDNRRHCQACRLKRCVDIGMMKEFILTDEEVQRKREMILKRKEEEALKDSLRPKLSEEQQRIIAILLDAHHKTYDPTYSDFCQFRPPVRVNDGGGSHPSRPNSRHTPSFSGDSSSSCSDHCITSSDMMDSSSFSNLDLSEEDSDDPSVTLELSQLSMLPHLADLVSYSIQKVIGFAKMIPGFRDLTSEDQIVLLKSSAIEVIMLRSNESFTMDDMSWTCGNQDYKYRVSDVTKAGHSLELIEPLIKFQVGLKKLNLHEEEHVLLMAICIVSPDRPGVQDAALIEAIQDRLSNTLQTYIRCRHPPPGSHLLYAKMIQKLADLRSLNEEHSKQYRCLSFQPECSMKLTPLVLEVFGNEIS
#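 After 23 nl compound addition and a short centrifugation, plates sat for 2 hours at ambient temperature; polarization of fluorescence then indicated loss of VDR binding to peptide SRC2-3.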
# Sfp inh: qHTS Assay for Inhibitors of Bacillus subtilis Sfp phosphopantetheinyl transferase (PPTase); Potency, µM, for the others: largest response in the series, negative = inhibition, actives largely listed as inhibitors; hit rate 3.5% among 310,000; 4'-phosphopantetheinyl transferase ffp (Bacillus subtilis), Q9F4F7; Biochemical Sfp PPTase activity, qHTS;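 further: the enzyme is Sfp with the accession as filed and its product quenches rhodamine fluorescence; 0% = enzyme reaction without inhibitor and -100% = no enzyme wells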
#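 With Hepes-Na pH 7.6 buffer containing 10 mM MgCl2, Sfp (15 nM) modified BHQ-2-YbbR (12.5 uM) using rhodamine-CoA (5 uM). Two reads 30 minutes apart at 525/598 nm yielded each well's rate.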
# Tau fluor cs: Counterscreen qHTS for Inhibitors of Tau Fibril Formation, Fluorescence Polarization | tau K18 P301L (four-repeat tau fragment) Alexa594 fluorescence, heparin fibrillization | Potency, µM (top dose mostly 57.7 µM), without a hit: at the highest dose activity change, negative = decrease | hit rate 0.93% among 280,000 | AID 1463, 2008; further: nearly all actives have a fitted effect of over 55% in size
#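 Human K18 P301L tau (15 uM unlabeled plus 0.24 uM Alexa 594-labeled, final) in 100 mM sodium acetate pH 7 was mixed with compound and 20 uM heparin and incubated 6 hr at 37 C.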
# An asterisk follows results filed as active; u = inconclusive; x = no result shown; ! = repeats disagree; [ ] = dose if it differs, or a comment. The call rests on the fitted dose curve; in most records, active means well fitted curve in the direction sought with a large enough effect; inconclusive means small, poorly fitted or top-dose-only effect, or another doubt; inactive means no such curve, though single readings can be large; an effect the other way counts as inactive or inconclusive. Unless noted, on the % scale 0 is the no-effect control and ±100 the full control effect; potency means the concentration at half of the fitted maximal effect.
SMILES,PLK1 PBD block,Tau fibril ThT,Tau fibril FP,VDR inh,Sfp inh,Tau fluor cs
Cc1cc(/C([O-])=C(/C(=S)Nc2ccc(F)cc2)[n+]2ccccc2)c(C)n1-c1ccc(F)cc1,-16%,28µM*,-11%,-15%,u,u
CC(=O)n1cc(N(C(=O)CCl)c2ccccc2)c2ccccc21,-11%,u,2%,u,-6%,-5%
CSc1nc2c(c(=O)[nH]1)C(c1ccccc1)C1=C(CC(C)(C)CC1=O)N2 (stereo not drawn),-3%,6%,-2%,-2%,19%,5%
CCOC(=O)c1c(NC(=O)C2CCCO2)sc2c1CCC2 (stereo not drawn),-5%,u,-3%,-10%,-12%,-10%
O=C(Nc1nc(-c2ccc(F)cc2)cs1)c1cccnc1,0%,-1%,-13%,16%,-6%,-4%
O=C(/C=C/c1ccccc1)NC(=S)Nc1ccc(N2CCOCC2)c(Cl)c1,-2%,-9%,-6%,7%,20%,-5%
CCOC(=O)N1CCN(CCC(=O)c2ccc(OC)cc2)CC1,-20%,u,20%,u,-2%,9%
O=C(CCc1nnc(-c2ccc3c(c2)OCO3)o1)NCCc1ccccc1F,12µM*,x,x,u,17%,x
Cc1cc(C)n(C(C[N+](=O)[O-])c2ccc(Cl)cc2)n1 (stereo not drawn),17µM*,u,-1%,u,-12%,-23%
Cc1ccc(S(=O)(=O)N/N=C2/CC(c3ccccc3)Oc3ccccc32)cc1[N+](=O)[O-] (stereo not drawn),12µM*,u,u,1%,3%,u
CC(OC(=O)CC1Sc2ccccc2NC1=O)C(=O)N(C)Cc1ccccc1 (stereo not drawn),19µM*,x,x,-13%,x,x
CCn1c(C)c(C(C)=O)c(N2CCN(c3ccc(OC)cc3)CC2)nc1=S,u,28µM*,u,3%,22µM*,-28%
COc1cccc(NC(CNS(=O)(=O)c2ccc(Cl)cc2)c2ccccc2)c1 (stereo not drawn),x,-9%,10%,20%,x,10µM*[quencher]
CC(C)(C)c1ccc(S(=O)(=O)N2CCN(CCC#N)CC2)cc1,-2%,-4%,-9%,-3%,18%,-7%
Clc1ccccc1N=Nc1ccccn1,-8%,x,x,6%,x,x
O=C(O)/C=C\C(=O)Nc1cccc(C(=O)Nc2cccc(O)c2)c1,24µM*,-7%,2%,5%,3%,-8%
COc1ccc(NC(=O)Nc2cc3oc4ccccc4c3cc2OC)cc1,-15%,u,u,-5%,-20%,8.9µM*[quencher]
Cc1ccc(/C=N/c2sc3c(c2C#N)CCCCC3)o1,-15%,u,0%,-6%,50µM*,-16%
CCCc1cc(-c2[nH]ncc2-c2ccc3c(c2)OCCCO3)c(O)cc1O,-1%,u,u,11%,13%,10µM*[quencher]
CCN(CC)S(=O)(=O)c1ccc(C(=O)NCCSc2c(-c3ccc(C)cc3)[nH]c3ccccc23)cc1,x,-4%,-1%,5%,x,3.2µM*[quencher]
Oc1cccc(/C=N\Nc2nncc(-c3ccccc3)n2)c1,21µM*,17%,8%,u,2%,21%
O=C(O)CCN1C(=O)CC(N2C(=O)/C(=C/c3ccc(Cl)cc3)SC2=S)C1=O (stereo not drawn),24µM*,u,-10%,-23%,0%,-4%
Cc1ccc(CN(C)C(=O)C2CCC(=O)N(CCc3ccccc3)C2)o1 (stereo not drawn),-11%,x,x,-6%,35µM*,x
CCOc1ccc(CCNC(=O)c2ccc3c(=O)[nH]c4c(C(=O)NC(C)C)sc(=S)n4c3c2)cc1,u,x,x,-1%,-4%,x
CCC(=O)Nc1nc(C)c(-c2csc(Nc3cccc(C(=O)O)c3)n2)s1,u,4µM*,6%,0%,20µM*,-21%
SMILES,PLK1 PBD block,Tau fibril ThT,Tau fibril FP,VDR inh,Sfp inh,Tau fluor cs
O=C(Nc1ccc2c(c1)OCCO2)C1c2ccccc2OCC(=O)N1CCCN1CCOCC1 (stereo not drawn),-5%,x,x,x,x,x
COc1ccc(C)cc1NC(=O)CSc1nnc(-c2ccco2)n1N,-7%,2%,1%,12%,8%,4%
O=Cc1cc(OCc2ccccc2)ccc1[B-](F)(F)F,-17%,x,x,20µM*,x,x
O=C(O)CN1C(=O)/C(=C\c2cc([N+](=O)[O-])ccc2OCc2ccccc2Cl)SC1=S,27µM*,x,x,u,79µM*,x
COc1ccccc1C(=O)Nc1sc(Nc2ccccc2)nc1C(N)=O,x,3.2µM*,u,18%,x,7.1µM*[quencher]
COc1cccc(C=Nc2cc(C(C)C)c(O)cc2C)c1O,-22%,x,x,50µM*,x,x
CCOc1cc(C2CC(=O)Nc3c2c(=O)nc(SCc2cccc(Cl)c2)n3C)ccc1O (stereo not drawn),x,-6%,1%,20%,x,-4%
CCN(CC)C(=O)c1ccc(Oc2ccc([N+](=O)[O-])cc2Cl)cc1,-15%,-2%,7%,-10%,-9%,-1%
O=C(Nc1ccccc1)Nc1ccc(O)c2ccccc12,u,x,x,50µM*,x,x
COc1ccc(Cn2nnnc2C(c2cccs2)N2CCN(c3ccccc3)CC2)cc1 (stereo not drawn),0%,-2%,11%,10%,-3%,-13%
CCCN(CC(=O)Nc1ccccc1C)C(=O)CC(NC(=O)c1ccccc1)c1ccccc1 (stereo not drawn),-6%,x,x,-16%,x,x
Cc1nc2cccnc2n1-c1cccc(C(=O)N2CCN(c3cccc(Cl)c3)CC2)c1,x,-12%,2%,3%,x,-14%
O=C1N=C(N2CCOCC2)S/C1=C1\C(=O)N(Cc2ccccc2)c2ccc(Br)cc21,x,u,10%,x,-2%,-17%
N#Cc1cnc(SCCc2ccccc2)nc1N,0%,-1%,2%,-1%,1%,-3%
CCNC(=S)NNc1nncc2ccccc12,-10%,-6%,-2%,-1%,4µM*,-3%
CN1CCN(S(=O)(=O)c2ccc(NC(=O)COc3ccccc3)cc2)CC1,-10%,-2%,-6%,-8%,8%,-3%
O=C(/C=C/c1ccccc1)c1ccc(O[C@H]2OC(CO)C(O)C(O)C2O)cc1O (stereo partly drawn),x,-8%,6%,16µM*,-32%,7%
Cc1cc(C)cc(-n2nnc(-c3nc(-c4ccccc4F)no3)c2C)c1,x,1%,2%,9%,x,-5%
CCCCN(CC)Cc1ccc(CNC(=S)Nc2ccc(C)cc2Cl)o1,-28%,-4%,-2%,12%,-13%,-2%
CCOC(=O)c1c(NC(=O)COc2ncnc3ccccc23)sc(C)c1C,-6%,3%,3%,20%,u,3%
O=C(Nc1ccc2nc3n(c(=O)c2c1)CCCCC3)c1c(F)ccc([N+](=O)[O-])c1F,24µM*,x,x,u,-4%,x
CC(C)c1nc2sc3c(=O)[nH]c(=S)[nH]c3c2c2c1CCCC2,24µM*,-6%,7%,71µM*,9%,2%
O=C(COc1ccc([N+](=O)[O-])cc1)N/N=C/c1ccccn1,1%,u,0%,12%,79µM*,-5%
